Compound activity (PubChem BioAssay)
CHOP inhibitor: inhibitors of CHOP promoter induction, primary screen, cell-based, unfolded protein response, luciferase reporter; CHO-K1 CHOP-promoter luciferase, tunicamycin-induced, 15-18 h; inhibition, % at 10 µM; 220,000 tested, 3.8% active; AID 2732, 2010;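 active means compounds that reduced the stress-induced luciferase reporter signal by more than about 70% of percent inhibition, limit read from the data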
WT yeast gro inh: growth inhibition of WT strain, primary screen, mitochondrial fusion inhibitor project, WT and mutant strains, chemical genetic; AID 1362, 2008; mitochondrial fusion phenotypic screen; 190,000 tested, 2.1% active; inhibition, % at 10 µM; in the data active means inhibition above about 58%; tested in S. cerevisiae
Arbovirus inh: antivirals against arbovirus infection, primary screen, cell-based, full library, 10K replicate subset | inhibition, % at 10 µM | 200,000 tested, 0.37% active | arbovirus infection cell-based antiviral screen; in the data active means inhibition above about 30%
Lmaj promast: Leishmania major promastigote growth inhibition, primary screen. Leishmania major promastigotes, resazurin fluorescence viability. inhibition, % at 10 µM. 200,000 tested, 9% active; in the data active means inhibition above about 50%;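 further: promastigotes grown with compound for 44 hours at 28 °C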
Large screens that a line does not name were inactive. Most compounds without a hit are left out; they make up all but 12% or so of the library.

CC[n+]1c(/C=C/N(C)c2ccccc2)oc2ccccc21	Lmaj promast 100
CC(=O)C1=C(c2cccc([N+](=O)[O-])c2)N(C(C)=O)n2c(C)nnc2S1	WT yeast gro inh 60
Nn1c(Cc2cccc3ccccc23)nnc1SCCOc1ccc(Br)cc1	WT yeast gro inh 68
O=C(NNS(=O)(=O)c1ccc([N+](=O)[O-])cc1)c1cnn(-c2ccccc2)c1-n1cccc1	none
CC1CN(c2ccccc2)NC1=O (centres undefined)	none
OC(COc1ccccc1)Cn1c2ccccc2c2ccccc21 (centres undefined)	CHOP inhibitor 88.8, WT yeast gro inh 80.0, Lmaj promast 69.6
CCOC(=O)C1=C(CNCCOc2ccc(OC)cc2)NC(=O)NC1c1ccc2c(c1)OCO2 (centres undefined)	none
Fc1ccc(C(CCCn2nnc(-c3cccnc3)n2)c2ccc(F)cc2)cc1	WT yeast gro inh 61
Cc1nc2ccccc2c(=O)n1NC(=O)c1c(O)c2c(n(CC(C)C)c1=O)CCCC2	none
C=C1C(=O)[C@@]23[C@H](O)C[C@@H]4C(C)(C)CC[C@H](O)[C@@]4(C)[C@@H]2CC[C@@H]1[C@H]3O	CHOP inhibitor 98.5, Lmaj promast 100.4
CS(=O)(=O)N(CC(=O)NC1CC1)C1CCCCC1	none
COc1ccc(OC)c(-c2csc(NC(=O)c3ccc4c(c3)OCO4)n2)c1	none
CC(C)(C)NS(=O)(=O)c1ccc(NC(=O)C(Sc2ccccc2)c2ccccc2)cc1 (centres undefined)	CHOP inhibitor 75, Lmaj promast 56
Cc1ccn2c(NC3CCCC3)c(-c3ccccn3)nc2c1	WT yeast gro inh 76, Lmaj promast 101
COc1ccc(OC)c(CN2CCN(Cc3cccc4ccccc34)CC2)c1	Lmaj promast 65.0
O=C(NC1CCCCC1)C(c1ccccc1)N1CCCC1 (centres undefined)	none
O=C(Nc1ccc2c(c1)OCCO2)c1cc2sccc2n1Cc1ccccc1	none
COc1ccc(OCC(=O)Sc2ccc(C)cc2)cc1	CHOP inhibitor 83
CCS(=O)CC(=O)Nc1c(-c2ccccc2)oc2ccccc2c1=O (centres undefined)	none (no result: WT yeast gro inh, Arbovirus inh, Lmaj promast)
CC(C)COc1ccc(C(=O)Nc2sc3c(c2C(=O)O)CC(C)(C)OC3)cc1	Arbovirus inh 61
c1ccc(CC2CCN(Cc3ccccn3)CC2)cc1	none
CN(C)S(=O)(=O)c1cccc(-c2csc(N/N=C/c3ccco3)n2)c1	none (no result: WT yeast gro inh, Arbovirus inh, Lmaj promast)
O=S(=O)(/C=C/c1ccccc1)N1CCN(c2cccc(Cl)c2)CC1	none
CCc1nnc(NC(=O)CSc2nnc(-c3cccnc3)n2C)s1	none
Cc1cc(C)cc(OCC(=O)O/N=C(\N)c2ccccc2Cl)c1	none (no result: WT yeast gro inh, Arbovirus inh, Lmaj promast)
OC[C@H]1O[C@@H](n2cnc3cncnc32)[C@H](O)[C@@H]1O	none (no result: WT yeast gro inh, Arbovirus inh, Lmaj promast)
O=S1(=O)CC=C(CSC(=S)NC2CCS(=O)(=O)C2)C1 (centres undefined)	Lmaj promast 76
CCCn1c(C)cc(C(=O)CSc2nc3ccccc3c(=O)n2Cc2ccco2)c1C	Lmaj promast 89
CCN(CC)CCCN1C=C2C(=O)C(C)(OC(=O)C3CCCC3)C(=O)C=C2C=C1c1ccsc1 (centres undefined)	none (no result: WT yeast gro inh, Arbovirus inh, Lmaj promast)
CC(C)NCC(=O)Nc1c2c(nc3ccccc13)CCC2	none (no result: WT yeast gro inh, Arbovirus inh, Lmaj promast)
O=S1(=O)c2ccccc2C(CCO)N1Cc1ccccc1 (centres undefined)	none (no result: WT yeast gro inh, Arbovirus inh, Lmaj promast)
O=C(Nc1cccnc1Cl)c1ccc(=O)oc1	none (no result: WT yeast gro inh, Arbovirus inh, Lmaj promast)
CCC(C)(C)n1nnnc1CN(Cc1ccc(Cl)cc1)Cc1ccco1	Lmaj promast 56
CCOc1ccccc1Nc1ccnc2cc(Cl)ccc12	Lmaj promast 52.8
Cc1ccc(-c2nn(-c3cc(N4CCNCC4)ccc3[N+](=O)[O-])c(=O)c3ccccc23)cc1	Lmaj promast 100.7
CCN1CCN(C(CNS(=O)(=O)c2ccc(OC)cc2)c2cccnc2)CC1 (centres undefined)	none
Cc1nn(-c2ccc([N+](=O)[O-])cc2)c2c1C(c1ccc(OC(F)F)cc1)N1C(=N2)C(=O)Nc2ccccc21 (centres undefined)	Lmaj promast 68
O=S(=O)(Nc1cc(Sc2cccc3cccnc23)c(O)c2ccccc12)c1ccccc1	CHOP inhibitor 101, Lmaj promast 100
CN(Cc1ccc(OCC(O)CN2CCCCC2)cc1)Cc1ccnc2ccccc12 (centres undefined)	none
Nc1ncnc2c1ncn2[C@@H]1O[C@H](CO)C[C@@H]1O	none (no result: Lmaj promast)
COC(=O)C1CCN(Cc2cn(-c3ccccc3)nc2-c2ccc3c(c2)OCO3)CC1	none
CC1CCCCN1c1nc(-c2ccncc2)nc2ccccc12 (centres undefined)	CHOP inhibitor 76.5, WT yeast gro inh 59.3, Lmaj promast 80.9
CC1CC(C)CN(CCCOc2ccccc2[N+](=O)[O-])C1 (centres undefined)	Lmaj promast 81
COc1ccc(N(CC(=O)Nc2nc3ccc(C)cc3s2)S(=O)(=O)c2c(C)nn(C)c2C)cc1	Lmaj promast 66
CCCCC(=O)NC(=S)NNC(=O)c1ccc(OC)cc1	Lmaj promast 58
CCOC(=O)N1CCC(NC(=O)C(NS(=O)(=O)c2cccc3nsnc23)c2ccccc2)CC1 (centres undefined)	none
CCCC(=O)Nc1ccc(Cl)c(NC(=S)NC(=O)C(C)C)c1	Lmaj promast 100
COC(=O)c1sc2ccccc2c1-n1cccc1C(=O)C(=O)Nc1ccc(OC)cc1	none
CCOC(=O)C(Cc1ccc(O)cc1)NC(=O)CNC(=O)C(CC(C)C)NC(=O)OC(C)(C)C (centres undefined)	Lmaj promast 57
COCc1ccc(CN2CCCC(CCC(=O)NCc3ccc(C)o3)C2)o1 (centres undefined)	none
CCN(CC)S(=O)(=O)c1cc(NC(=O)C(C)N(C)CC(=O)Nc2c(C)cccc2C)ccc1C (centres undefined)	Lmaj promast 68
CSc1nsc(SCC(=O)N2CCN(c3ccccc3)CC2)n1	none
COC(=O)C1C(O)=C(C(C)=Nc2cccc3ccccc23)C(=O)CC1(C)C (centres undefined)	none (no result: WT yeast gro inh, Arbovirus inh, Lmaj promast)
O=C1CN(C(=O)COC(=O)c2cc(S(=O)(=O)N3CCOCC3)ccc2Cl)c2ccccc2N1	none (no result: WT yeast gro inh, Arbovirus inh, Lmaj promast)
Cc1ccc(C)c(N2CCN(C(=O)C3CCN(c4nc(C)cc(C)n4)CC3)CC2)c1	CHOP inhibitor 87.9, WT yeast gro inh 66.5
COc1ccc(/C=C2\CCn3c2nc2cc(C(=O)O)ccc2c3=O)cc1OC	none (no result: WT yeast gro inh, Arbovirus inh, Lmaj promast)
CN(C)CCC1c2ccc(Cl)cc2CCc2cccnc21 (centres undefined) (tested in a mixture with another compound)	none (no result: WT yeast gro inh, Arbovirus inh, Lmaj promast)
Cc1cc(Br)cc2cn[nH]c12	none
COC(=O)c1ccccc1S(=O)c1snnc1C (centres undefined)	none
COc1ccc(Nc2nc(-c3cccs3)nc3ccccc23)cc1	none
Cc1cccc(NCc2ccc(O)c3ncccc23)c1C	none
CC(C)=CCCC(C)CN1CCC(O)CC1 (centres undefined)	none
Oc1ccc(Cl)cc1C=Nc1ccc2c3c(cccc13)CC2	Lmaj promast 84
CC(C)(C)C(=O)C(Cl)C(=O)Nc1ccccc1 (centres undefined)	CHOP inhibitor 80.4 (no result: WT yeast gro inh, Arbovirus inh, Lmaj promast)
CC(C)(C)Nc1nc(NN)nc(NC(C)(C)C)n1	Lmaj promast 81
O=C(c1cnn2c(C(F)(F)F)cc(-c3ccccc3)nc12)N1CCCCC1c1cccnc1 (centres undefined)	Lmaj promast 52
CCc1ccc(C2=NN(CCC(=O)NC(C)CCc3ccccc3)C(=O)CC2)cc1 (centres undefined)	Lmaj promast 94.7
C/C(Cc1nnn(-c2cc(C)on2)n1)=N\O	none (no result: WT yeast gro inh, Arbovirus inh, Lmaj promast)
CCOCCCNc1nc(=S)[nH]c2cc(OC)c(OC)cc12	Lmaj promast 67
COc1ccc([N+](=O)[O-])cc1NC(=O)c1cn(-c2ccc(Cl)cc2)c(=O)c2ccccc12	Lmaj promast 59.7
Cc1cccc(N2CCN(Cc3cnc(Cl)s3)CC2C)c1 (centres undefined)	Lmaj promast 78
CCc1nnc(NC(=O)CCN(c2cc(C)cc(C)c2)S(=O)(=O)c2ccc(Cl)cc2)s1	Lmaj promast 79.3
